Several values for one entry are separate records, joined by “and”; a condition that tells them apart may be missing. Equal values may be shown once. This is part of a sample that, as a whole, favours compounds with a hit. Of some 83,000 tested, about 20% had one in any assay.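 Cell lines were cultured in 96-well plates, exposed to a single compound concentration, and assessed for percent growth 48 hours later.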 Activity calls are given as the source filed them.
test system: SK-OV-3 ovarian; test: NCI-60 one-dose screen, 48 h (100 = growth as untreated, 0 = no growth, -100 = all killed); conditions: 10 µM
Method: Growth inhibition of the SK-OV-3 human tumor cell line is measured as a screen for anti-cancer activity. Cells are grown in 96 well plates and exposed to the test compound for 48 hours. Compounds are tested at a single concentration, which is 10^-5 M for most compounds. The reported endpoint is percent growth (GI% or GIPRCNT), where numbers from 0 - 100% represent growth inhibition, and numbers from -100% - 0 represent cell death. For example, a value of 40 represents 60% growth inhibition. A value of 0 means no net growth occurred over the course of the experiment. A value of -40 indicates 40% of cells at the beginning of the experiment died by the end of the experiment. A value of -100 means all cells are dead at the end of the experiment.
NCI-60 Human Tumor Cell Lines Screen was performed using the standard one-dose NCI protocol, which is described in more detail at https://dtp.cancer.gov/discovery_development/nci-60/default.htm.
Compounds with GIPRCNT values below 10 were considered active. Activity score was based on GIPRCNT using the following formula: […]
Score is 0 for GIPRCNT values of 100 or above, 50 for GIPRCNT values of 0, and 100 for GIPRCNT values of -100.

Row | Structure (SMILES) | growth
1 | CCc1ccccc1-n1c(N)c(C#N)c(-c2ccc(OC)c(OC)c2)c(C#N)c1=O | 111% (inactive)
2 | CNC(=O)c1cc(Oc2ccc(CC(=O)Nc3cc(C(C)(C)C)nn3C)cc2)ccn1 | 71.8% (inactive)

same assay, conditions: 10 µM unless noted

Row | Structure (SMILES) | growth
3 | COc1cc(NS(C)(=O)=O)ccc1Nc1c2ccccc2nc2c(C)cccc12 | 5.9% (active) and 11.9% (inactive)
4 | Cn1cnc([N+](=O)[O-])c1Sc1ncnc2nc[nH]c12 | 16.9% (inactive)
5 | CN(C)c1ccc2nc3ccc(N)cc3[n+](-c3ccccc3)c2c1 | 74.1% (inactive) and 30.9% (inactive)
6 | O=C1CCN(Cc2ccccc2)C(=S)N1 | 101% (inactive)
7 | COc1ccc2cc3[n+](cc2c1OC)CCc1cc2c(cc1-3)OCO2 | 88.1% (inactive) and 104% (inactive)
8 | NC(=O)C1CC2C=CC1C2 (stereo not given) | 111% (inactive) and 121% (inactive)
9 | CN(C)CCC(=O)c1ccc(Cl)cc1 | 108% (inactive)
10 | Cc1ncsc1CCO | 101% (inactive) and 110% (inactive)
11 | CC(=O)Nc1ccc2cc3ccc(NC(C)=O)cc3nc2c1 | -13.4% (active) and 67.8% (inactive)
12 | c1ccc(NCc2ccc3c(c2)OCO3)cc1 | 92.4% (inactive) and 99.3% (inactive)
13 | COc1ccc(NC(=S)Nc2ccccn2)cc1 | 98% (inactive)
14 | Cc1nn(-c2ccc(Cl)cc2)c2ncnc(N/N=C/c3ccccc3O)c12 | 4.44% (active) and 10.8% (inactive)
15 | O=S1(=O)CC(Br)C(Br)C1 (stereo not given) | 105% (inactive) and 110% (inactive)
16 | CC(C)Cc1ccc(C(C)C(=O)NCc2ccc(Cn3c(=O)sn(CCCI)c3=O)cc2)cc1 (stereo not given) | 70.9% (inactive)
17 | O=C(O)CSCc1nc2ccccc2[nH]1 | 113% (inactive)
18 | COc1ccc(-c2ncnc3c2ncn3C/C=C/CCl)cc1 | 111% (inactive) and 109% (inactive)
19 | Nc1ccc(N=Nc2ccc(S(=O)(=O)O)cc2)cc1S(=O)(=O)O | 105% (inactive) and 106% (inactive)
20 | COC(=O)/C=C/c1cc(O)c2c(c1)C(C(=O)OC)C(c1ccc(O)c(O)c1)O2 (stereo not given) | 43.1% (inactive) and 29.2% (inactive)

Row | Structure (SMILES) | growth
21 | CCN(CC)C(=S)SSC(=S)N(CC)CC | 98.7% (inactive) and 102% (inactive)
22 | O=C(N/N=C/c1cccc2ccccc12)C1CC1 | 108% (inactive) and 117% (inactive)
23 | O[C@H](c1cc(C(F)(F)F)nc2c(C(F)(F)F)cccc12)[C@@H]1CCCCN1 | 79.1% (inactive) and 74.6% (inactive)
24 | CC(C(=O)O)n1cc(C#N)c(=O)[nH]c1=O (stereo not given) | 102% (inactive) and 98.6% (inactive)
25 | Cc1ccc2nc3c(nc2c1)-c1cccc2cccc-3c12 | 112% (inactive)
26 | CCOC(=O)C(C(=O)OCC)C(c1ccccc1)N1CCN(c2ccccc2)CC1 (stereo not given) | 115% (inactive) and 108% (inactive)
27 | OCCN1CCN(CCO)CC1 | 104% (inactive) and 106% (inactive) and 109% (inactive)
28 | Fc1ccccc1Nc1n[nH]c(=S)s1 | 110% (inactive)
29 | CC(C)(O)Cn1cc(-c2ccc3nc(OC4CC4)ccc3c2)c2c(N)ncnc21 | 83.4% (inactive) and 57.9% (inactive)
30 | Cc1cc(O)c(C(C)C)cc1S(=O)(=O)O (tested in a mixture with another compound) | 105% (inactive) and 5.41% (active) and 118% (inactive)
31 | CC1=C[C@H]2c3c(c(O)c(O)c4oc5cc(O)cc(O)c5c(=O)c34)[C@H](c3cc(O)c(O)c4oc5cc(O)cc(O)c5c(=O)c34)[C@H]2C(C)(C)C1 | -1.03% (active)
32 | Oc1c(Cl)cc(Cl)cc1Sc1cc(Cl)cc(Cl)c1O | 74.6% (inactive) and 96.4% (inactive)
33 | COc1ccccc1/C=N\N=C(N/N=C/c1ccccc1OC)N/N=C/c1ccccc1OC | 73.7% (inactive) and 49.8% (inactive)
34 | Cc1cc(=O)[nH]c(O)c1C#N | 105% (inactive) and 96.2% (inactive)
35 | NCCSC(C[N+](=O)[O-])c1ccccc1Cl (stereo not given) | 112% (inactive)
36 | COc1c(/C(C)=N/N=c2sc(C(C)=O)nn2-c2ccc(Cl)cc2)c(Oc2ccccc2)c(OC)c2occc12 | 137% (inactive) and 107% (inactive)
37 | O=C(Nc1cccc(Cl)c1)c1cc2ccccc2cc1O | -11.7% (active)
38 | CC[N+](CC)(CC(=O)Nc1c(C)cccc1C)Cc1ccccc1 | 102% (inactive) and 107% (inactive)

same assay, conditions: 30 µM

Row | Structure (SMILES) | growth
39 | CNC(=O)c1cc(Oc2ccc(CC(=O)Nc3cc(C(C)(C)C)nn3C)cc2)ccn1 | 94.4% (inactive)

same assay, conditions: 100 µM

Row | Structure (SMILES) | growth
40 | CCc1ccccc1-n1c(N)c(C#N)c(-c2ccc(OC)c(OC)c2)c(C#N)c1=O | -20.7% (active)
